Measured values published in the supplement of paper PMC8728848.
The entries come from a sample that favours the strongest signals as a whole.

Tests used:
Assay in all cases: glycan array binding signal (z-score within array); higher = stronger binding
Details in all cases: glycan notation: IUPAC condensed, linker removed
[1] = target: Fuc(a1-2)Gal(b1-4)GlcNAc(b1-2)Man(a1-3)[Fuc(a1-2)Gal(b1-4)GlcNAc(b1-2)Man(a1-6)]Man(b1-4)GlcNAc(b1-4)[Fuc(a1-6)]GlcNAc
Procedure, shortened: (§1)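 Negative Z-scores can be read as non-binding. The Z-score is calculated within each array and then averaged across arrays of one protein sequence at different concentrations or buffers and across linkers. Arrays, 3228 in all, were curated from the Consortium for Functional Glycomics database and kept only where the protein sequence was available.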

[2] = target: Fuc(a1-2)[Gal(a1-3)]Gal(b1-3)GalNAc
Procedure, shortened: as §1

[3] = target: Fuc(a1-2)[Gal(a1-4)]Gal(b1-4)GlcNAc
Procedure, shortened: as §1

[4] = target: Fuc(a1-2)[GalNAc(a1-3)]Gal(b1-4)Glc
Procedure, shortened: as §1

[5] = target: Fuc(a1-2)[GalNAc(a1-3)]Gal(b1-4)[Fuc(a1-3)]GlcNAc(b1-3)GalNAc
Procedure, shortened: as §1

[6] = target: Fuc(a1-3)[GalNAc(b1-4)]GlcNAc
Procedure, shortened: as §1

Gal(a1-3)GalNAc = target: Gal(a1-3)GalNAc
Procedure, shortened: as §1

[7] = target: Gal(a1-3)[Gal(a1-4)]Gal(b1-4)GlcNAc
Procedure, shortened: as §1

Gal(a1-4)Gal(b1-4)Glc = target: Gal(a1-4)Gal(b1-4)Glc
Procedure, shortened: as §1

Gal(b1-2)Gal = target: Gal(b1-2)Gal
Procedure, shortened: as §1

[8] = target: Gal(b1-3)GalNAc(b1-4)Gal(b1-4)Glc
Procedure, shortened: as §1

Gal(b1-3)GlcNAc = target: Gal(b1-3)GlcNAc
Procedure, shortened: as §1

[9] = target: Gal(b1-3)GlcNAc(b1-2)Man(a1-3)[Gal(b1-3)GlcNAc(b1-2)Man(a1-6)]Man(b1-4)GlcNAc(b1-4)GlcNAc
Procedure, shortened: as §1

[10] = target: Gal(b1-3)GlcNAc(b1-3)Gal(b1-4)Glc
Procedure, shortened: as §1

[11] = target: Gal(b1-3)GlcNAc(b1-3)Gal(b1-4)GlcNAc(b1-3)Gal(b1-4)GlcNAc(b1-2)[Gal(b1-3)GlcNAc(b1-3)Gal(b1-4)GlcNAc(b1-3)Gal(b1-4)GlcNAc(b1-6)]Man(a1-6)[Gal(b1-3)GlcNAc(b1-3)Gal(b1-4)GlcNAc(b1-3)Gal(b1-4)GlcNAc(b1-2)Man(a1-3)]Man(b1-4)GlcNAc(b1-4)[Fuc(a1-6)]GlcNAc
Procedure, shortened: as §1

[12] = target: Gal(b1-3)GlcNAc(b1-6)[Gal(b1-3)]GalNAc
Procedure, shortened: as §1

[13] = target: Gal(b1-3)[Fuc(a1-4)]GlcNAc(b1-2)Man(a1-3)[Gal(b1-3)[Fuc(a1-4)]GlcNAc(b1-2)Man(a1-6)]Man(b1-4)GlcNAc(b1-4)[Fuc(a1-6)]GlcNAc
Procedure, shortened: as §1

[14] = target: Gal(b1-3)[Fuc(a1-4)]GlcNAc(b1-6)GalNAc
Procedure, shortened: as §1

[15] = target: Gal(b1-4)GlcNAc(b1-2)Man(a1-6)[GlcNAc(b1-2)Man(a1-3)]Man(b1-4)GlcNAc(b1-4)GlcNAc
Procedure, shortened: as §1

[16] = target: Gal(b1-4)GlcNAc(b1-3)Gal(b1-4)Glc
Procedure, shortened: as §1

[17] = target: Gal(b1-4)GlcNAc(b1-3)Gal(b1-4)GlcNAc(b1-2)Man(a1-3)[Gal(b1-4)GlcNAc(b1-3)Gal(b1-4)GlcNAc(b1-2)Man(a1-6)]Man(b1-4)GlcNAc(b1-4)GlcNAc
Procedure, shortened: as §1

[18] = target: Gal(b1-4)GlcNAc(b1-3)Gal(b1-4)GlcNAc(b1-3)Gal(b1-4)GlcNAc(b1-3)Gal(b1-4)GlcNAc(b1-2)Man(a1-3)[Gal(b1-4)GlcNAc(b1-3)Gal(b1-4)GlcNAc(b1-3)Gal(b1-4)GlcNAc(b1-3)Gal(b1-4)GlcNAc(b1-2)Man(a1-6)]Man(b1-4)GlcNAc(b1-4)[Fuc(a1-6)]GlcNAc
Procedure, shortened: as §1

[19] = target: Gal(b1-4)GlcNAc(b1-3)GalNAc
Procedure, shortened: as §1

Gal3S(b1-4)Glc6S = target: Gal3S(b1-4)Glc6S
Procedure, shortened: as §1

[20] = target: Gal3S(b1-4)[Fuc(a1-3)]Glc6S
Procedure, shortened: as §1

[21] = target: GalNAc(b1-3)Gal(a1-4)Gal(b1-4)GlcNAc
Procedure, shortened: as §1

GalNAc(b1-4)GlcNAc = target: GalNAc(b1-4)GlcNAc
Procedure, shortened: as §1

GalNAc4S6S(b1-4)GlcNAc = target: GalNAc4S6S(b1-4)GlcNAc
Procedure, shortened: as §1

[22] = target: GlcNAc(a1-3)Gal(b1-4)GlcNAc
Procedure, shortened: as §1

[23] = target: GlcNAc(a1-4)Gal(b1-4)GalNAc
Procedure, shortened: as §1

[24] = target: GlcNAc(b1-3)Gal(b1-4)GlcNAc(b1-6)[Gal(b1-3)]GalNAc
Procedure, shortened: as §1

[25] = target: GlcNAc(b1-4)GlcNAc(b1-4)GlcNAc
Procedure, shortened: as §1

Kdn(a2-6)Gal(b1-4)GlcNAc = target: Kdn(a2-6)Gal(b1-4)GlcNAc
Procedure, shortened: as §1

[26] = target: Man(a1-2)Man(a1-6)[Man(a1-3)]Man(a1-6)[Man(a1-2)Man(a1-2)Man(a1-3)]Man(b1-4)GlcNAc(b1-4)GlcNAc
Procedure, shortened: as §1

[27] = target: Neu5Ac(a2-3)Gal(b1-4)GlcNAc(b1-2)Man(a1-3)[Neu5Ac(a2-3)Gal(b1-4)GlcNAc(b1-2)Man(a1-6)]Man(b1-4)GlcNAc(b1-4)GlcNAc
Procedure, shortened: as §1

[28] = target: Neu5Ac(a2-3)Gal(b1-4)GlcNAc(b1-3)[Neu5Ac(a2-3)Gal(b1-4)GlcNAc(b1-6)]GalNAc
Procedure, shortened: as §1

[29] = target: Neu5Ac(a2-3)Gal(b1-4)GlcNAc(b1-6)GalNAc
Procedure, shortened: as §1

[30] = target: Neu5Ac(a2-3)Gal(b1-4)GlcNAc6S
Procedure, shortened: as §1

[31] = target: Neu5Ac(a2-3)[GalNAc(b1-4)]Gal(b1-4)GlcNAc
Procedure, shortened: as §1

[32] = target: Neu5Ac(a2-8)Neu5Ac(a2-3)Gal(b1-4)Glc
Procedure, shortened: as §1

[33] = target: Neu5Ac(b2-6)Gal(b1-4)GlcNAc
Procedure, shortened: as §1

[34] = target: Neu5Gc(b2-6)Gal(b1-4)GlcNAc
Procedure, shortened: as §1

B1: AT1G15820(2) (Arabidopsis thaliana), Q9LMQ2 (protein)
chain: MAMAVSGAVLSGLGSSFLTGGKRGATALASGVGTGAQRVGRKTLIVAAAAAQPKKSWIPAVKGGGNFLDPEWLDGSLPGDFGFDPLGLGKDPAFLKWYREAELIHGRWAMAAVLGIFVGQAWSGVAWFEAGAQPDAIAPFSFGSLLGTQLLLMGWVESKRWVDFFNPDSQSVEWATPWSKTAENFANYTGDQGYPGGRFFDPLGLAGKNRDGVYEPDFEKLERLKLAEIKHSRLAMVAMLIFYFEAGQGKTPLGALGL
glycan array binding signal (z-score) [1]: -0.613
glycan array binding signal (z-score) [2]: -0.022
glycan array binding signal (z-score) [3]: 1.93
glycan array binding signal (z-score) [4]: -0.507
glycan array binding signal (z-score) [5]: 6.82
glycan array binding signal (z-score) [6]: 1.79
glycan array binding signal (z-score) (Gal(a1-3)GalNAc): 3.12
glycan array binding signal (z-score) [7]: 9.8
glycan array binding signal (z-score) (Gal(a1-4)Gal(b1-4)Glc): 2.16
glycan array binding signal (z-score) (Gal(b1-2)Gal): 0.453
glycan array binding signal (z-score) [8]: 2.89
glycan array binding signal (z-score) (Gal(b1-3)GlcNAc): 0.12
glycan array binding signal (z-score) [9]: 0.477
glycan array binding signal (z-score) [10]: -0.032
glycan array binding signal (z-score) [11]: 1.41
glycan array binding signal (z-score) [12]: 0.112
glycan array binding signal (z-score) [13]: -0.308
glycan array binding signal (z-score) [14]: -0.229
glycan array binding signal (z-score) [15]: 0.324
glycan array binding signal (z-score) [16]: -0.362
glycan array binding signal (z-score) [17]: 0.779
glycan array binding signal (z-score) [18]: 0.197
glycan array binding signal (z-score) [19]: -0.445
glycan array binding signal (z-score) (Gal3S(b1-4)Glc6S): 0.421
glycan array binding signal (z-score) [20]: 1.96
glycan array binding signal (z-score) [21]: 3.99
glycan array binding signal (z-score) (GalNAc(b1-4)GlcNAc): 8.56
glycan array binding signal (z-score) (GalNAc4S6S(b1-4)GlcNAc): -0.032
glycan array binding signal (z-score) [22]: -0.384
glycan array binding signal (z-score) [23]: 0.069
glycan array binding signal (z-score) [24]: -0.16
glycan array binding signal (z-score) [25]: -0.425
glycan array binding signal (z-score) (Kdn(a2-6)Gal(b1-4)GlcNAc): -0.581
glycan array binding signal (z-score) [26]: -0.821
glycan array binding signal (z-score) [27]: -0.363
glycan array binding signal (z-score) [28]: 0.172
glycan array binding signal (z-score) [29]: -0.315
glycan array binding signal (z-score) [30]: -0.028
glycan array binding signal (z-score) [31]: -0.469
glycan array binding signal (z-score) [32]: -0.326
glycan array binding signal (z-score) [33]: -0.408
glycan array binding signal (z-score) [34]: -0.566
